Laboratory results published in ChEMBL document CHEMBL2218924, “A broad activity screen in support of a chemogenomic map for kinase signalling research and drug discovery” (Biochem J, 2013).

Target: Tyrosine-protein kinase Fyn (Homo sapiens) (UniProt P06241)
Details: at 1 µM

Chain of Tyrosine-protein kinase Fyn (Homo sapiens) (P06241 2-537 limits assumed): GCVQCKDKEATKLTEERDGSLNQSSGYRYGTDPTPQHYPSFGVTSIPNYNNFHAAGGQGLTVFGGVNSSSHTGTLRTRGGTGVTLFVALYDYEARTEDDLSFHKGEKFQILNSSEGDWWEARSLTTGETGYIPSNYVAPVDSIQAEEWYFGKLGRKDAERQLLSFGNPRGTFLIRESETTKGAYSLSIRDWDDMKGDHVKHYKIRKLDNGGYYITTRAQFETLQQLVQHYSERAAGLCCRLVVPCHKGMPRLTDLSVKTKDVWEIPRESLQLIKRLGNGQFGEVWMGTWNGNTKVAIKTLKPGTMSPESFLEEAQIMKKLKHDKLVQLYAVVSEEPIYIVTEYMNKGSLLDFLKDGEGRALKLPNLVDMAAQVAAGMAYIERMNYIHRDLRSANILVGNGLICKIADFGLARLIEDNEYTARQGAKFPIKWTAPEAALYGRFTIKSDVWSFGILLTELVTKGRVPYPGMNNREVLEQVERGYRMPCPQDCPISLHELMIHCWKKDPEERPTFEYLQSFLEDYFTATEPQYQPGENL

SMILES	residual activity
CC(=O)O/N=C1\C(=C2\C(=O)Nc3cc(Br)ccc32)Nc2ccccc21	1%
Oc1n[nH]c2nnc(-c3c(-c4ccccc4)nn4ccccc34)cc12	75%
Cn1cnc2cc3c(Nc4cccc(Br)c4)ncnc3cc21	67%
O=C(O)c1ccc2c3c1cccc3c(=O)n1c3ccccc3nc21	80%
Nc1nc(Nc2ccc(S(N)(=O)=O)cc2)nn1C(=S)Nc1c(F)cccc1F	6%
CCC(=O)Nc1ccc2ncnc(Nc3cccc(Br)c3)c2c1	85%
CO[C@H]1C[C@@H]2CC[C@@H](C)[C@@](O)(O2)C(=O)C(=O)N2CCCC[C@H]2C(=O)O[C@H]([C@H](C)C[C@@H]2CC[C@@H](O)[C@H](OC)C2)CC(=O)[C@H](C)/C=C(\C)[C@@H](O)[C@@H](OC)C(=O)[C@H](C)C[C@H](C)/C=C/C=C/C=C/1C	88%
O=C1NC(=O)/C(=C/c2ccc3c(c2)OC(F)(F)O3)S1	93%
O=C1Nc2ccccc2/C1=C1/Nc2ccccc2/C1=N\OCCC(O)CO (stereo unspecified)	-1%
O=c1c2ccccc2[nH]c(=S)n1CCN1CCC(=C(c2ccc(F)cc2)c2ccc(F)cc2)CC1	89%
CC(C)n1cnc2c(NCc3ccccc3)nc(NCCCO)nc21	93%
Cc1nc2cc3nc(-c4cccs4)cnc3cc2n1C	103%
COc1cc2ncnc(Nc3ccc(O)c(Br)c3)c2cc1OC	49%
CCOc1cc2ncnc(Nc3cccc(Br)c3)c2cc1OCC	26%
Cn1cc(/C=C2\C(=O)Nc3ccc(S(N)(=O)=O)cc32)c2ccccc21	10%
COc1ccc(CNc2nc(N(CCO)CCO)nc3c2ncn3C(C)C)cc1	70%
